Assay outcomes: PubChem BioAssay, National Center for Advancing Translational Sciences (NCATS)
uPA surface inh: inhibitors of cell surface uPA generation | cell surface uPA generation assay, qHTS | Potency, µM (doses to about 38.3 µM), without a hit: top-dose activity change, negative = inhibition, actives largely listed as inhibitors | 330,000 compounds, 0.31% hits; active = well fitted inhibition curve with a large enough effect; inconclusive = small, poorly fitted or top-dose-only effect; inactive = no such curve, though single readings can be large or run the other way; tested in mouse RAW 264.7 cells; also: % is scaled to controls: 0 for no effect and ±100 for the full control effect; nearly all actives have a fitted effect of over 55% in size
FLuc modulator: inhibits or activates purified firefly luciferase, miR-21 counter-screen; 360,000 compounds, 6.9% hits; Potency, µM (top dose mostly 57.5 µM), without a hit: at the highest dose activity change, negative = inhibition, most hits filed as inhibitors; P08659; purified FLuc, Km substrates, luminescence inhibition;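 also: plate controls were vehicle for no effect and reference inhibitor for full effect; nearly all actives have a fitted effect of over 55% in size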
Target sequence (P08659 whole entry, looked up): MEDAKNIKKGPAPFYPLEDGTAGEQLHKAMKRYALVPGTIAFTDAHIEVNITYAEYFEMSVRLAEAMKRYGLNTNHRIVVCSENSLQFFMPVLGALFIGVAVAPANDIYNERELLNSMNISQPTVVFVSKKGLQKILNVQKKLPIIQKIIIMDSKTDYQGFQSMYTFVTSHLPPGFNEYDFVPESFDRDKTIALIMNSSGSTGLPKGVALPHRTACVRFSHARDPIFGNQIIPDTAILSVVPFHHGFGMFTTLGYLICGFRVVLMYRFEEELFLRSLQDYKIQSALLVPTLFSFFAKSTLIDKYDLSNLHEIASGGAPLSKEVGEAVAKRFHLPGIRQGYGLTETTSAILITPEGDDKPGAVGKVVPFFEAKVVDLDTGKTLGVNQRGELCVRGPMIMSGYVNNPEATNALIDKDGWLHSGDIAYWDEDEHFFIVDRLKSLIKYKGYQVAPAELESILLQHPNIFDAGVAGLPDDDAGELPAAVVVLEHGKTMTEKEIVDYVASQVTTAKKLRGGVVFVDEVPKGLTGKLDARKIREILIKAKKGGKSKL
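Purified P. pyralis luciferase, 10 nM final, with Km-level 10 uM D-luciferin and 10 uM ATP in 50 mM Tris acetate pH 7.5, 10 mM Mg acetate, 0.01% Tween-20, 0.05% BSA; 6-point qHTS titration about 60 µM downward; luminescence read.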
NPC1 promoter act: NPC1 promoter activation; Potency, µM (doses to about 9.22 µM), inactives show at the highest dose activation, actives largely listed as activators; 320,000 compounds, 2.4% hits; AID 485313; Huh7 NPC1 promoter luciferase reporter, 24 h; also: % of control where 0% means no effect; nearly all actives have a fitted effect of over 60% in size
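Huh7 cells stably carrying NPC1 promoter–luciferase, plated in Opti-MEM with 10% FBS for 2 h, were exposed to compound in DMSO for 24 h at 37 °C; luciferase reagent was added for 10 min and luminescence read.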
SMN2 splice enh: increases expression of the SMN2 splice variant; Potency, µM (titrated, usually from 46.1 µM), for inactives: at the top dose activity change, positive = activation, hits mostly activators; 210,000 compounds, 2.8% hits; HEK293 SMN2-luciferase splicing reporter, luminescence, 30-36 h; also: % of control where 0% means no effect; nearly all actives have a fitted effect of over 55% in size
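HEK293 cells carry an SMN2 minigene-luciferase reporter in which exon 7 inclusion puts luciferase in frame. Cells were seeded at 2000 cells/well, attached for 10-12 hours, then exposed to compounds for 30-36 hours at 37C before ONE-Glo luminescence.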
ELG1 genotox: induces genotoxicity in HEK293T cells with luciferase-tagged ELG1. HEK293T ELG1-luciferase reporter, luminescence, 16 h. Potency, µM (top dose mostly 46 µM), inactives show top-dose activity change, positive = activation, most hits filed as activators. 330,000 compounds, 1.3% hits. AID 504466; also: % of control where 0% means no effect; nearly all actives have a fitted effect of over 60% in size
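Reporter readout depends on ELG1 protein level, which increases with genetic stress. After 16 hr compound exposure at 37 °C, luciferase activity was quantified using ONE-Glo.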
Rab9 promoter act: activates the Rab9 promoter | Potency, µM (titrated, usually from 9.22 µM), for the others: at the top dose activation, negative = inhibition, hits mostly activators | 320,000 compounds, 2.8% hits | Huh7 Rab9 promoter-luciferase reporter, luminescence, 24 h; also: % of control where 0% means no effect; nearly all actives have a fitted effect of over 60% in size
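Stable Rab9-luc Huh7, 1500 cells/well, 2 h settle; cmpd in DMSO, 24 h, 37 °C/5% CO2; luciferase reagent 10 min RT; luminescence.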
The depositor's hits bear a star; ? = inconclusive; . = not tested or not shown; [ ] = remark or other dose. A selection: hits, their analogues and other compounds. The true share with any hit is near 7.3%. Unless noted, calls follow the shape of the dose curve; as a rule, active = well fitted curve in the direction sought with a large enough effect; inconclusive = small, poorly fitted or top-dose-only effect, or another doubt; inactive = no such curve, though single readings can be large; an effect the other way counts as inactive or inconclusive. Potency is read from the fitted curve at half-maximal effect.

SMILES	uPA surface inh	FLuc modulator	NPC1 promoter act	SMN2 splice enh	ELG1 genotox	Rab9 promoter act
O=C(Nc1nc2ccc(S(=O)(=O)N3CCCC3)cc2s1)C1CCCCC1	-14%	0%	-33%	-37%	-2%	-24%
Cc1ccc(NC(=O)/C=C/c2cccs2)c([N+](=O)[O-])c1	-10%	1.5µM*	3.2µM*	?	?	3.2µM*
COc1ccc(N2C(=O)Cc3cc(OC)c(OC)cc3C2c2ccc(F)cc2)cc1 (stereo not given)	.	6%	.	4%	.	.
O=C(c1ccc(-c2ccccc2)cc1)N1CCC(C(=O)N2CCCC2)CC1	-6%	0%	0%	?	-3%	-2%
CCOc1ccc(/C=C/C(=O)Nc2ccccc2C(F)(F)F)cc1	7%	?	24%	14%	6%	20%
Cc1ccc(Cn2c(C)c(CNCC(C)c3ccccc3)c(C(=O)O)c2C)cc1 (stereo not given)	.	-7%	.	-9%	.	.
COc1ccc(-n2c(C)cc(/C=C3/SC(=S)N(C)C3=O)c2C)cc1	1%	3.4µM*	?	-19%	10µM*	?
Cc1ccc(Nc2cc(C(=O)NCCCN3CCOCC3)c3ccccc3n2)cc1C	?	12µM*	16%	.	0%	-4%
O=C(Nc1ccc(N2CCOCC2)nc1)c1cccs1	-6%	?	?	11µM*	16%	2.5µM*
CCC(=O)N/N=C/c1ccc(-c2ccc([N+](=O)[O-])cc2)o1	1%	-9%	-1%	.	-3%	-6%
O=C(O)c1ccc(Nc2nc(-c3cccnc3)cs2)cc1	1%	5.4µM*	?	.	8%	?
Cc1cc(Cl)ccc1OCc1nnc(-c2ccccc2C)o1	0%	?	?	.	?	4µM*
CC1(C)Cc2c(sc(NC(=O)c3ccccc3)c2C(=O)O)CO1	-6%	6.7µM*	?	?	-2%	?
C=CCN(C(=O)CC(NC(C)=O)c1ccccc1)c1nc(-c2ccc(S(C)(=O)=O)cc2)cs1 (stereo not given)	-2%	?	17%	.	?	21%
COc1ccccc1C(=O)Nc1ccc(N2CCCCC2)cc1	-6%	2.7µM*	?	18µM*	2.9µM*	4µM*
O=C(COc1ccccc1)N1CCN(C(=O)c2ccc([N+](=O)[O-])cc2)CC1	-5%	9.5µM*	4µM*	.	?	3.2µM*
CCOc1ccc(NC(=O)Cn2cc(C(=O)c3ccccc3)c(=O)c3cc4c(cc32)OCO4)cc1	.	-5%	.	-6%	.	.
Cc1nc(-c2coc3cc(C)c(N=O)c(O)c3/c2=N\N)cs1	3%	?	-3%	3%	3%	-4%
COc1cc(/C=C(\C#N)C(=O)NCC2CCCO2)ccc1O (stereo not given)	-8%	-4%	-2%	11%	5%	-3%
C(=N\c1nc2ccccc2[nH]1)/c1cccs1	2%	1.1µM*	-4%	0%	1%	0%
CCCCCCC1CCC(c2nc(-c3ccncc3)no2)CC1 (stereo not given)	-2%	0%	0%	-4%	-1%	-1%
CCOC(=O)Cc1csc(NC(=O)c2cc3c(s2)CCCC3)n1	.	1.3µM*	1.4µM*	-2%	?	0.56µM*
CN1CCN(CCCNC(=O)CCCOc2cc(=O)n(C)c3ccccc23)CC1	-3%	15%	-5%	16%	5%	-10%
CSc1nsc(N/N=C/c2ccccc2)c1C#N	-6%	?	28%	29%	-12%	23%
COC(=O)C/C=C1\c2ccc3c(c2[C@@H](OC)[C@@H]1C)OCO3	.	.	.	-1%	.	.
SMILES	uPA surface inh	FLuc modulator	NPC1 promoter act	SMN2 splice enh	ELG1 genotox	Rab9 promoter act
O=C(Cc1ccccc1)NNC(=O)Nc1ccccc1	5%	17µM*	-2%	.	-2%	2%
COc1cccc(C(=O)Nc2cc(NC(=O)c3cccs3)ccc2C)c1OC	?	21µM*	-2%	.	-14%	3%
OC(CN1CCN(c2ccccc2F)CC1)c1ccc(F)cc1 (stereo not given)	6%	-2%	0%	.	0%	3%
O=[N+]([O-])/C=C\c1ccc(N2CCCC2)c(F)c1	-8%	?	16%	5.6µM*	-9%	27%
COc1cccc(NC(=O)c2ccccc2C(F)(F)F)c1	0%	0%	-5%	10%	-1%	4%
O=C(CCCSCCCC(=O)NN=Cc1ccccc1)NN=Cc1ccccc1	-7%	.	.	.	.	.
COC(=O)Nc1nc2ccc(Br)cc2s1	2%	-10%	28%	26%	?	1.4µM*
COc1cc(NC(=O)c2cc3c(=O)oc4ccc(C)cc4c3s2)cc(OC)c1OC	.	0%	.	-4%	.	.
C/C(=C\C[Si](C)(C)C)CC[C@H](O)C1=CCCCC1=O	.	.	.	-7%	.	.
N#C/C(=N\Nc1ccccc1[N+](=O)[O-])C(=N)N1CCCCC1	-11%	2.4µM*	0.56µM*	3.2µM*	?	0.28µM*
Cc1cc(C)nc(N/N=C/c2ccccc2OCc2cccc(Br)c2)n1	7%	19µM*	-1%	-10%	1%	-5%
COc1ccc2c(c1)-c1nc(NC(=O)c3cccc(Br)c3)sc1CC2	.	-13%	.	-26%	.	.
CC(C)C[C@H](NC(=O)[C@H](Cc1ccccc1)n1c(=O)[nH]c2ccccc2c1=O)C(=O)N1CCC(C(=O)O)CC1	8%	3%	0%	.	1%	1%
N#CCC(=O)Nc1ccc(C(=O)Nc2ccc3c(c2)OCO3)cc1	-1%	?	14%	.	17%	26%
Clc1ccc(C=NNc2ccccn2)c(Cl)c1	14%	.	.	.	.	.
COc1ccccc1C(=O)OCc1ccc2sc(C)nc2c1	2%	17µM*	-1%	3%	1%	20%
COCCn1c(C)cc(C(=O)COC(=O)CCc2ccc(S(=O)(=O)N3CCOCC3)cc2)c1C	8%	15µM*	3%	-1%	-1%	7%
O=C(CCNC(=O)c1ccccc1Cl)Nc1nc(-c2ccccc2Cl)cs1	-4%	17µM*	8%	3%	14%	1%
CC(C)n1cnc2cc(NCc3nc4ccccc4n3C)ccc21	-3%	4.8µM*	1.3µM*	2.8µM*	15µM*	1.1µM*
Cc1ccc(C)c(NC(=O)c2cc(C)nc3ccccc23)c1	7%	-2%	0%	.	-3%	0%
CC(Cc1cccnc1)NC(=O)c1cc(COc2ccc(F)cc2Cl)on1 (stereo not given)	-10%	13µM*	-13%	.	-2%	9%
CCSc1ncnc2c1sc1nc3c(cc12)COC(C)(C)C3	2%	2.7µM*	3.5µM*	13µM*	?	2.8µM*
Cc1nn(-c2ccc(Cl)cc2)c(=O)c2ccccc12	-6%	17µM*	4.5µM*	13µM*	?	2.8µM*
Cn1ccnc1SCC(=O)Nc1ccc(Oc2ccccc2)cc1	10%	13µM*	?	-7%	?	11%
C/C(=N\Nc1nncc2ccccc12)c1cccc(OC(F)F)c1	-5%	1.1µM*	1µM*	.	2.9µM*	1.1µM*
